According to PubChem BioAssay (NCATS):
Records with an inconclusive call do not appear. Unmarked numbers belong to inactive results. Active and inactive are the calls of the source. Calls follow the shape of the dose curve; as a rule, active = well fitted curve in the direction sought with a large enough effect; inconclusive = small, poorly fitted or top-dose-only effect, or another doubt; inactive = no such curve, though single readings can be large; an effect the other way counts as inactive or inconclusive.

Target: Lysine-specific demethylase 5B (Homo sapiens) (UniProt Q9UGL1)
Assay: Optimization screen for KDM5B Histone Demethylases FDH coupled qHTS against the LOPAC library (AID 1347166); also: 0% is about no effect
Settings: KDM5B demethylation, FDH-coupled NADH fluorescence (FDH is formaldehyde dehydrogenase); series mostly up to 57.5 µM; activity, negative = inhibition: at the top concentration
Outline: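 KDM5BDeltaAP (200nM final) preincubated 10 min with compound, then 12.5uM H3K4Me3, 25uM a-ketoglutarate, ascorbate, Fe(II), NAD+ and FDH added; 50mM HEPES pH 7.5, 0.01% Tween-20. NADH fluorescence (340/450 nm) change over 30 min, room temperature.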

Lysine-specific demethylase 5B (Homo sapiens), sequence (Q9UGL1 whole entry, looked up): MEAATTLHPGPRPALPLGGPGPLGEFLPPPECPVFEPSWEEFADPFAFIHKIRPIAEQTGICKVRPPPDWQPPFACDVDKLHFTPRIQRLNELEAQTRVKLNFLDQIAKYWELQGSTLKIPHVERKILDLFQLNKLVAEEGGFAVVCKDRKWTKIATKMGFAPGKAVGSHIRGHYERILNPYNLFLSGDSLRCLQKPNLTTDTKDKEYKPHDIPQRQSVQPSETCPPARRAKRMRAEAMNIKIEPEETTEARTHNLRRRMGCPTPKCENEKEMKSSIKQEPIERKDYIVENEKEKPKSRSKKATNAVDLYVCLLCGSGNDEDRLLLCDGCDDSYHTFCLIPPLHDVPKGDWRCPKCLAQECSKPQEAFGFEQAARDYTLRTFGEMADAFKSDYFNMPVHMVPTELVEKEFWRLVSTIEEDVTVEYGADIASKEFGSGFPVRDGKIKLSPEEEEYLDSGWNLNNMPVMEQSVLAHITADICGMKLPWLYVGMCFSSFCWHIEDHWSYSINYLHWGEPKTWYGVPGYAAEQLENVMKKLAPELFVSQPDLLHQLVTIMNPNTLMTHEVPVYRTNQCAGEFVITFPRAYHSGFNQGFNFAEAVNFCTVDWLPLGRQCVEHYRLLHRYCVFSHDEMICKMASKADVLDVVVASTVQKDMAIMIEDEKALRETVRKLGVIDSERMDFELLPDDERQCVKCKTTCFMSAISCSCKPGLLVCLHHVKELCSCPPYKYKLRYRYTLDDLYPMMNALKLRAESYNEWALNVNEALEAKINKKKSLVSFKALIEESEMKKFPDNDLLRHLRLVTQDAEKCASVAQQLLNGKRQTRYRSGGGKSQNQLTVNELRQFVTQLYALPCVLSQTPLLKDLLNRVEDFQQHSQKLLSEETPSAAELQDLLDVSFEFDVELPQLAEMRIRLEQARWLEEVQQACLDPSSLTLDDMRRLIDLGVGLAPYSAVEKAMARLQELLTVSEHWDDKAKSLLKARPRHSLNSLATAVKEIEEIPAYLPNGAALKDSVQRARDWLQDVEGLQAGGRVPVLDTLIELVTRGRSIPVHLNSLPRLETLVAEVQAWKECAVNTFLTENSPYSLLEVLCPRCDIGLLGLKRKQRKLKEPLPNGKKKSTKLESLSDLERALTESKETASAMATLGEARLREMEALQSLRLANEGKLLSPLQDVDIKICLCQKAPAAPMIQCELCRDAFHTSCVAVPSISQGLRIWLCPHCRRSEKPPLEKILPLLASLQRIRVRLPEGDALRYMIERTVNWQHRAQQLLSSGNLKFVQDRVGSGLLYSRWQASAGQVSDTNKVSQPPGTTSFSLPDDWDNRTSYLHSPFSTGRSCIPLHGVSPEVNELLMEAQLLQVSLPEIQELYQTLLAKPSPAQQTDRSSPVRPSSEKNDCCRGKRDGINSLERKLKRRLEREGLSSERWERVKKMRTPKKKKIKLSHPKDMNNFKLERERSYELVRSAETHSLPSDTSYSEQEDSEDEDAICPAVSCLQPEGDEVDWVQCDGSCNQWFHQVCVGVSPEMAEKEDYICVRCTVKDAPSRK

SMILES	activity, negative = inhibition [%]	outcome
NCCCCC(=O)O	-1.05	
Cc1cc(NC(=O)Nc2ccc3c(ccn3C)c2)sn1	-10.6	
N#C/C(=C\c1ccc(-c2cc(Cl)ccc2Cl)o1)C(=O)Nc1cccc2ncccc12	-29.1	
CC(C)ON([C@@H](C(=O)NO)C(C)C)S(=O)(=O)c1ccc(-c2ccccc2)cc1	-21.3	
COc1ccccc1CNCCCCCCNCCCCCCCCNCCCCCCNCc1ccccc1OC	-5.49	
NC(CCCP(=O)(O)O)C(=O)O (stereo not given)	-2.53	
CN(C)C(N)=NCCC[C@H](N)C(=O)O	-20.4	
CN(C)c1nc(N)c(C(=O)N=C(N)N)nc1Cl	-2.46	
Oc1cc2c(cc1O)CN(C(=S)NCCc1ccc(Cl)cc1)CCC2	-22.8	
NC[C@@H]1O[C@H](C23CC4CC(CC(C4)C2)C3)Cc2c1ccc(O)c2O	-20.3	
CCCCCCCCCCCCCCCCCC(=O)NCC(COP(=O)([O-])OCC[N+](C)(C)C)OCC (stereo not given)	-7.39	
CC[C@@H](C)[C@H]1O[C@]2(CC[C@H]1C)C[C@@H]1C[C@@H](CC=C(C)[C@@H](O[C@H]3C[C@H](OC)[C@@H](O[C@H]4C[C@H](OC)[C@@H](O)[C@H](C)O4)[C@H](C)O3)[C@@H](C)C=CC=C3CO[C@@H]4[C@H](O)C(C)=C[C@@H](C(=O)O1)[C@]34O)O2	-24.9	
c1ccc(-c2ccccn2)nc1	-8.26	
C[C@@H](CN1CCC(Cc2ccccc2)CC1)[C@@H](O)c1ccc(O)cc1	-10.3	
COc1cccc(C(=O)NCCN2CCN(c3ccc(Cl)cc3)CC2)c1	-6.43	
CC12C(=O)OC(=O)C1(C)C1CCC2O1 (stereo not given)	3.5	
C[N+](C)(C)CCOP(=O)(O)OP(=O)([O-])OC[C@H]1O[C@@H](n2ccc(N)nc2=O)[C@H](O)[C@@H]1O	-0.67	

SMILES	activity, negative = inhibition [%]	outcome
COc1cc(OC)c(/C=C2/C(=O)Nc3ccccc32)c(OC)c1	-5.44	
COC(=O)c1c(C)[nH]c(C)c1C(=O)c1ccccc1Cc1ccccc1	-14.1	
c1cnc2c(c1)ccc1cccnc12	-3.77	
CCC1C(=O)OCC1Cc1cncn1C (stereo not given)		inactive
NC(=O)C(=O)O	-0.618	
O=[N+]([O-])c1ccc(CSc2ncnc3c2ncn3[C@@H]2O[C@H](CO)[C@@H](O)[C@H]2O)cc1	-3.57	
CN(C)c1ccc(/C=C2\C(=O)Nc3ccccc32)cc1	-11.8	
N[C@@H](CC(=O)O)C(=O)O	-5.47	
Cc1ccccc1CNc1ncnc2c1ncn2C1OC(CO)C(O)C1O (stereo not given)	-0.295	
CC(COc1ccc(/C=C/c2ccccc2)cc1)[N+](C)(C)C (stereo not given)	-17.6	
C#C[C@]1(O)CC[C@H]2[C@@H]3CCC4=Cc5oncc5CC4(C)[C@H]3CCC21C (stereo not given in full)	-2.3	
Nc1ncnc2c1ncn2[C@@H]1O[C@H](COP(=O)(O)OP(=O)(O)OP(=O)(O)OP(=O)(O)OC[C@@H]2O[C@H](n3cnc4c(N)ncnc43)[C@@H](O)[C@H]2O)[C@@H](O)[C@H]1O	-4.3	
OC[C@H]1O[C@@H](n2cnc3c(Nc4ccccc4)ncnc32)[C@H](O)[C@@H]1O	-5.28	
Cc1nc2sccn2c(=O)c1CCN1CCC(=C(c2ccccc2)c2ccc(F)cc2)CC1	0.383	
Brc1c(Br)c(Br)c2n[nH]nc2c1Br	-28.7	
COc1ccccc1N1CCN(CCCCNS(=O)(=O)c2cccc3c(N(C)C)cccc23)CC1	-24.8	
CSc1ccccc1N1CCN(CCCCCC(=O)NC2CCCc3ccccc32)CC1 (stereo not given)	-16.3	

System: not listed separately
Assay: Vero cells viability qHTS for Zika virus inhibitors (AID 1347167); also: % is scaled to controls: 0 for no effect and ±100 for the full control effect
Settings: cytotoxicity counter-screen (Zika); series mostly up to 45.9 µM; activity change, negative = cytotoxicity: at the top concentration
Outline: (§1)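 Cells seeded at 2.5 x 10^5 cells/mL in DMEM with 4% FBS and attached overnight at 37 degrees C, then exposed to compound for 24 to 48 hours. Viability read as ATP content by CellTiter Glo luminescence.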

SMILES	activity change, negative = cytotoxicity [%]
Oc1cc2c(cc1O)CN(C(=S)NCCc1ccc(Cl)cc1)CCC2	-8.11
NC(=O)C(=O)O	-1.68
S=c1[nH]c(-c2ccccc2)cn1-c1ccccc1	-1.85
Cc1ccccc1CNc1ncnc2c1ncn2C1OC(CO)C(O)C1O (stereo not given)	-5.25
Cn1c(=O)c2[nH]c(-c3ccccc3)nc2n(C)c1=O	-7.19

System: not listed separately
Assay: HepG2 cells viability qHTS for Zika virus inhibitors (AID 1347168); also: % is scaled to controls: 0 for no effect and ±100 for the full control effect
Settings: Zika counter-screen; series mostly up to 45.9 µM; activity change, negative = cytotoxicity: at the top concentration
Outline: as §1

SMILES	activity change, negative = cytotoxicity [%]
Oc1cc2c(cc1O)CN(C(=S)NCCc1ccc(Cl)cc1)CCC2	3.57
NC(=O)C(=O)O	0.12
S=c1[nH]c(-c2ccccc2)cn1-c1ccccc1	1.06
Cc1ccccc1CNc1ncnc2c1ncn2C1OC(CO)C(O)C1O (stereo not given)	4.35
Cn1c(=O)c2[nH]c(-c3ccccc3)nc2n(C)c1=O	8.22

System: not listed separately
Assay: Tertiary RLuc qRT-PCR qHTS assay for Zika virus inhibitors (AID 1347169); also: nearly all actives have a fitted effect of over 55% in size; also: potency is read from the fitted curve at half-maximal effect; as to activity change, negative = inhibition: top concentration of the series differs between compounds; % is scaled to controls: 0 for no effect and ±100 for the full control effect
Settings: infected Vero cells, reporter luminescence, 48-72 h; series mostly up to 45.9 µM; activity change, negative = inhibition: at the top concentration
Outline: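 Vero cells (1,000 per well) plated overnight at 37 degrees C, treated with compound in DMSO, then infected with recombinant ZIKV-RLuc (Cambodian) at MOI 1-2 for 48-72 hrs. Live-cell Renilla luciferase substrate added; luminescence read after 1-1.5 hrs.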

SMILES	Potency	activity change, negative = inhibition [%]
Oc1cc2c(cc1O)CN(C(=S)NCCc1ccc(Cl)cc1)CCC2	13.1 µM (active)	
CC[C@@H](C)[C@H]1O[C@]2(CC[C@H]1C)C[C@@H]1C[C@@H](CC=C(C)[C@@H](O[C@H]3C[C@H](OC)[C@@H](O[C@H]4C[C@H](OC)[C@@H](O)[C@H](C)O4)[C@H](C)O3)[C@@H](C)C=CC=C3CO[C@@H]4[C@H](O)C(C)=C[C@@H](C(=O)O1)[C@]34O)O2	3.7 µM (active)	
NC(=O)C(=O)O		13.2
S=c1[nH]c(-c2ccccc2)cn1-c1ccccc1		-7.22
Cc1ccccc1CNc1ncnc2c1ncn2C1OC(CO)C(O)C1O (stereo not given)		-24.2
Cn1c(=O)c2[nH]c(-c3ccccc3)nc2n(C)c1=O		2.51
